# Yp Topo-I inh: inhibitors of Yersinia pestis topoisomerase I; Y. pestis Topo-I cleavage product accumulation, plate reader; activity, % at 10 µM; hit rate 0.064% among 360,000; in the data active = activity above about 50%, passing the limit was not always enough
# CCHF vOTU inh: blocks the CCHF virus ovarian tumor domain protease; AID 651958; inhibition, % at 11.5 µM; hit rate 0.55% among 370,000; CCHFV vOTU protease, Pep-AMC fluorescence; in the data active = inhibition above about 30%; note: 0% = vehicle wells with enzyme and 100% = no enzyme wells
# PrPC TRFRET: inhibitors of human cell surface prion protein PrPC; hit rate 0.43% among 370,000; TR-FRET read-out; AID 720596; P04156; inhibition, % at 13.8 µM; in the data active = inhibition above about 24%; note: 0% = median of the test wells and 100% = reference compound wells
# BH1578 lux ind: quorum light induction in luxS cqsA deficient V. cholerae. V. cholerae BH1578 lux reporter, luminescence, 6 h. activation, % at 18.7 µM. hit rate 0.16% among 350,000. AID 588436; in the data active = activation mostly above about 9.7%, no sharp cut-off
# PrPC TRFRET cf: cell surface PrPC inhibition, TR-FRET confirmation | inhibition, % at 13.8 µM | shares compounds with PrPC TRFRET | hit rate 65% among 1,500 | cell surface PrPC level; in the data active = inhibition above about 25%
# LD9 tox: counter-screen for PrPc inhibitors: cytotoxicity in LD9 cells | AID 743201 | hit rate 29% among 1,500 | luminescence viability | shares compounds with PrPC TRFRET | inhibition, % at 13.8 µM; in the data active = inhibition above about 9.5%
# * marks the source's active call; other numbers are inactive results; i = inactive; . = no result given. Only some compounds are listed: those with a hit (about 1.1% of all), similar ones and a draw of the others.
SMILES,Yp Topo-I inh,CCHF vOTU inh,PrPC TRFRET,BH1578 lux ind,PrPC TRFRET cf,LD9 tox
CCOC(=O)c1c(/N=C/N(C)C)sc(/C=N/Nc2ccccc2)c1-c1ccc(Cl)cc1,-17,-5,26*,0,33*,-5
O=C(c1ccccc1)c1ccc2nc(-c3ccc(NC(=O)c4ccccc4Br)cc3)[nH]c2c1,0,3,-4,i,.,.
NC(=O)c1cnn2c(-c3cccc(C(F)(F)F)c3)ccnc12,5,-13,2,0,.,.
COc1ccc(NC(=O)c2cc3ccccc3[nH]2)cc1,-3,-4,-6,-1,.,.
CCOc1ccc(-c2cc(C(=O)NCCCn3ccnc3)c3cc(Br)ccc3n2)cc1,0,-10,25*,0,82*,0
O=C(Nc1ccc(OC(F)F)c(Cl)c1)Nc1ccc2c(c1)OCO2,2,2,29*,-1,22,3
CCOC(=O)c1c(NC(=S)Nc2cccnc2)sc(C)c1C,-5,-2,3,0,.,.
CC(C)=CCC[C@@]1(C(=O)O)[C@H]2CC=C(CO)[C@@H]1CC/C(C)=C/CC/C(C)=C/C2,.,7,24*,.,27*,12*
CC(=O)Nc1ccc(Sc2ccc([N+](=O)[O-])o2)cc1,-3,-11,69*,i,29*,22*
COc1ccc2[nH]c3c(C)c4ccncc4c(C)c3c2c1,-56,12,34*,0,34*,42*
N#Cc1c(N)n(C2OC(CO)C(O)C2O)c2ncnc(N)c12 (stereo not drawn),-2,-4,26*,-2,30*,34*
Cc1ccc(-n2c(SCc3nnc4n3CCC4)nnc2-c2ccccc2)cc1,2,1,8,8,.,.
COc1cc(-c2nc3ccc(C)cn3c2NCc2ccccc2)ccc1SC1CCCCC1,13,2,25*,-19,14,11*
N#CCCN1CCN(S(=O)(=O)c2ccc(S(=O)(=O)NCC3CCCO3)cc2)CC1 (stereo not drawn),8,-1,4,i,.,.
NC(=O)c1nn(-c2cccc(Cl)c2)c(=O)cc1O,18,7,49*,0,49*,-8
CCN(CC)C(=O)Cn1cc(C(=O)C(=O)N2CCc3ccccc32)c2ccccc21,17,24,53*,i,13,-2
CC1CCN(C(=O)CSc2nnc(CSc3ncccn3)n2C)CC1,3,-15,25*,i,7,-2
COc1cccc(-n2c(CNC(=O)OC(C)(C)C)n[nH]c2=S)c1,4,1,-7,0,.,.
CC(=O)Nc1ccc(-c2ccnc3c2CC(C(=O)Nc2ccc4c(c2)OCO4)O3)cc1 (stereo not drawn),5,0,0,-1,.,.
Cc1ccc(NC(=O)c2ccc(Nc3c([N+](=O)[O-])cc([N+](=O)[O-])cc3[N+](=O)[O-])cc2)cc1,6,-7,25*,0,7,37*
Cc1ccc(Cl)c(OC(=O)c2nn(C(C)C)c(=O)c3ccccc23)c1,42,-16,-8,0,.,.
O=C(c1ccc2ccccc2n1)N1CCN(c2ccccn2)CC1,4,3,-8,1,.,.
CS(=O)(=O)c1cccc(-c2csc(N3CCC(C(N)=O)CC3)n2)c1,-2,10,5,0,.,.
O=Cc1s/c(=N\S(=O)(=O)c2ccccc2)n(CCCCl)c1Cl,7,0,76*,-1,96*,90*
CCOc1ccc(N2C(=O)CC(Sc3nc(-c4cccs4)cc(C(F)(F)F)c3C#N)C2=O)cc1 (stereo not drawn),7,7,25*,-1,11,-4
SMILES,Yp Topo-I inh,CCHF vOTU inh,PrPC TRFRET,BH1578 lux ind,PrPC TRFRET cf,LD9 tox
O=C1OC(c2cccs2)=N/C1=C/c1ccc(-c2cccc(C(=O)O)c2)o1,-7,16,0,0,.,.
N#CCCN(C(=O)COC(=O)CCC(=O)c1cccs1)c1ccccc1,0,-11,1,i,.,.
COc1cc(Br)cc(CN2CCN(C=O)CC2)c1O,3,2,-6,i,.,.
N#Cc1sc2nc(C3CC3)cc(-c3ccccc3)c2c1N,17,-1,-2,-1,.,.
COc1ccc(N2C(=NC(=O)CCCc3ccccc3)SC3CS(=O)(=O)CC32)cc1 (stereo not drawn),1,6,-3,0,.,.
O=C(CSc1cnc2ccccc2n1)NC1CCCC1,3,6,33*,-1,40*,-1
COC(=O)C1=C(C(=O)OC)C2OC1c1cc3ccccc3cc12,26,6,45*,-1,17,98*

# Assay outcomes: PubChem BioAssay, several laboratories
